Compound activity from PubChem.
This is a sample that favours compounds with a hit; in the whole collection about 3.2% have one here.
ERK AVP inh: inhibitors of vasopressin-stimulated ERK signaling pathway; HEK293-V1b, vasopressin-stimulated pERK AlphaScreen; Potency, µM (highest dose often 57.5 µM), for inactives: at the top dose activity, negative = inhibition, actives largely listed as inhibitors; AID 995; 0.99% of 72,000 active; further: potency means the concentration at half of the fitted maximal effect; on the % scale 0 is the no-effect control and ±100 the full control effect; nearly all actives have a fitted effect of over 55% in size
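HEK293 cells stably expressing V1b receptor, seeded overnight in 1% FBS, were treated with compounds for 30 min at 37C, then stimulated 5 min with 25 nM vasopressin; phospho-ERK read by AlphaScreen SureFire after lysis.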
p53ts 39C kill: p53ts cell cytotoxicity, nonpermissive temperature. AID 902. H1299-p53A138V viability at 39C, ATP luminescence, 24 h. Potency, µM (titrated, usually from 46.1 µM), for the others: at the top dose activity change, negative = cell killing, actives largely listed as cytotoxic. 1.5% of 130,000 active; further: potency means the concentration at half of the fitted maximal effect; on the % scale 0 is the no-effect control and ±100 the full control effect; nearly all actives have a fitted effect of over 55% in size
Tau filament bind: binds recombinant human tau filaments; recombinant tau filaments, thioflavin S fluorescence, 15 h; filaments grown with octadecylsulfate alongside compound; Potency, µM (doses to about 57.1 µM), for the others: at the top dose activity change, negative = inhibition; 2% of 71,000 active; P10636;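 further: potency means the concentration at half of the fitted maximal effect; on the % scale 0 is the no-effect control and ±100 the full control effect; actives lower thioflavin S fluorescence by blocking filaments or displacing dye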
Target sequence (P10636 whole entry, looked up): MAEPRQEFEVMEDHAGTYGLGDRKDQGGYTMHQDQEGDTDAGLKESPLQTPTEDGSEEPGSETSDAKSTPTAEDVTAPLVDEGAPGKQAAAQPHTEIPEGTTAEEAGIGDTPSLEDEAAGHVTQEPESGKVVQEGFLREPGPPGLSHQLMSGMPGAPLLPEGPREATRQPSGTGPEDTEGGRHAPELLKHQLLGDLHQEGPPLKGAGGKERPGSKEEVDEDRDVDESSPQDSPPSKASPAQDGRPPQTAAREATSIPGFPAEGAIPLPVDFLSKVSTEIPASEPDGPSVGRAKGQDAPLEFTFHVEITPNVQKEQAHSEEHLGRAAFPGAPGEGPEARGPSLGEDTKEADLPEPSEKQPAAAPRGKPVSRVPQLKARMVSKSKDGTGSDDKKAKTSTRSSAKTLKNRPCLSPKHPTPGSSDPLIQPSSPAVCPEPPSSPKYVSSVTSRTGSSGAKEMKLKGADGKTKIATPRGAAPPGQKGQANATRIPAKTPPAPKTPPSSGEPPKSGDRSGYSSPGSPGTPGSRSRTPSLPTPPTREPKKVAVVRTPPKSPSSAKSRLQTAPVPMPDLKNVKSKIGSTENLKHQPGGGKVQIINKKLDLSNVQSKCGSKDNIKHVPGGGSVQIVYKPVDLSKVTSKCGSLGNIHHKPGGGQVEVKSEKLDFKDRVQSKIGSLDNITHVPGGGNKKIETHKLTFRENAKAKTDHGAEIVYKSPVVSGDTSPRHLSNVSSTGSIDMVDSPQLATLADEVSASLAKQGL
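His-tagged recombinant human tau (exons 2, 3, 10; 1 uM final) fibrillized with 30 uM sodium octadecylsulfate, 15 h at 37 C, in pH 7.4 HEPES buffer with 10 uM thioflavine S and 5 mM DTT. Reduced ThS fluorescence (450/510 nm) marks activity.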
YjeE inh: YjeE (TsaE) inhibition, E. coli | purified YjeE enzyme, qHTS inhibition assay | Potency, µM | 0.05% of 71,000 active
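Fluorescence polarization of a BODIPY Texas Red–ADP probe (2 uM) bound to purified YjeE (10 uM) was read after 15 min room-temperature incubation with compounds. Loss of polarization marks inhibitors; ADP serves as titrated control.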
p53ts 32C kill: cytotoxicity in p53ts cells at permissive temperature; H1299-p53A138V at 32C, ATP luminescence viability, 24 h; Potency, µM (titrated, usually from 46.1 µM), inactives show at the top dose activity change, negative = cytotoxicity, actives largely listed as cytotoxic; 0.93% of 130,000 active;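 further: potency means the concentration at half of the fitted maximal effect; 0% = DMSO and -100% = full killing by reference compound; nearly all actives have a fitted effect of over 55% in size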
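Cells: H1299 p53ts (A138V), 600/well, pre-incubated 16–30 h at 37C. Cpd up to 46 uM, 24 h, 32C. Readout: ATPlite luminescence, 20 min RT. Normalization: DMSO vs tamoxifen 100 uM. AC50 by Hill equation.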
Pol III holo inh: DNA polymerase III holoenzyme inhibition. 0.25% of 71,000 active. reconstituted DNA polymerase III holoenzyme replication, biochemical. Potency, µM (highest dose often 57.1 µM), inactives show at the highest dose activity change, negative = inhibition. AID 603; further: potency means the concentration at half of the fitted maximal effect; on the % scale 0 is the no-effect control and ±100 the full control effect
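Reconstituted *E. coli* holoenzyme (0.35 nM Pol III, 1 nM beta, 154 nM SSB, 2 nM primase) was preincubated with compound for 15 min at RT. Synthesis on 1.4 nM ssM13Gori ran 35 min, then was stopped with PicoGreen/EDTA and read as dsDNA fluorescence.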
The depositor's hits bear a star; i = inactive; ? = inconclusive; . = no result shown; [ ] = another dose, or the depositor's remark. The call rests on the fitted dose curve; in most records, active means well fitted curve in the direction sought with a large enough effect; inconclusive means small, poorly fitted or top-dose-only effect, or another doubt; inactive means no such curve, though single readings can be large; an effect the other way counts as inactive or inconclusive.

SMILES	ERK AVP inh	p53ts 39C kill	Tau filament bind	YjeE inh	p53ts 32C kill	Pol III holo inh
CNc1nc2cc([N+](=O)[O-])c([N+](=O)[O-])cc2nc1NC	.	25.8%	.	.	.	.
COc1ccccc1OCC(=O)Nc1ccc(S(=O)(=O)N2CCCCCC2)cc1	25.1µM*	-4.4%	127.2%[11.4 µM]	i	-5.1%	6.5%[11.4 µM]
O=C(CSc1nc2cc(Cl)ccc2s1)N1CCN(C(=O)c2ccco2)CC1	12.5%	7.8%	14.3%	i	11.7%	-2.9%
COc1ccc(OC)c(NS(=O)(=O)c2ccc(-c3cc(C)no3)s2)c1	.	-9.3%	.	.	10.2%	.
Cc1nn(C(C)C(=O)N2CCCCC2)c(=O)c2c1sc1ccccc12 (stereo not given)	.	1.7%	.	.	5.3%	.
COc1cc(OC)cc(C(=O)Nc2ccc3c(c2)COC3=O)c1	-11.3%	-0.8%	40.4%	i	3.6%	-4.0%
CCC(C)n1c(-c2cccs2)nc2nc3ccccc3nc21 (stereo not given)	-1.4%	-6.3%	12.6µM*	i	6.9%	4.4%
CCCCNc1nc(C)nc2c1nc(C)n2CCC	-11.8%	-1.7%	-3.0%	i	-3.1%	-5.6%
Cc1c(C(=O)Nc2ccc(-c3nnc4n3CCCCC4)cc2)oc2c1ccc1ccccc12	.	-24.5%	.	.	1µM*	.
Nc1ncnc2c1ncn2[C@@H]1O[C@@H](COP(=O)(O)OP(=O)(O)OP(=O)(O)OP(=O)(O)OC[C@@H]2O[C@@H](n3cnc4c(N)ncnc43)[C@@H](O)[C@H]2O)[C@H](O)[C@@H]1O	-6.5%	48.6%	-2.9%	50.1µM*	41.9%	-6.8%
Cc1ccc(-c2c3c(=O)n(C)c(=O)n(C)c3c3c(C(F)(F)F)nc4ccccc4n23)cc1	.	33.1%	.	.	2.0%	.
CCOc1ccc(-n2c(SCC(=O)Nc3ccc(CC)cc3)nc3c(oc4ccccc43)c2=O)cc1	.	-5.1%	.	.	7.7%	.
COc1ccc(N2CSC3=C(C#N)C(c4cc(OC)ccc4OC)CC(=O)N3C2)c(OC)c1 (stereo not given)	-26.7%	-1.9%	25.1µM*	i	0.4%	-8.0%
O=C(CN1CCN(Cc2ccccc2Cl)C1=O)NCc1ccccc1Cl	.	?	.	.	6.6%	.
COC(=O)c1ccc(C(=O)Nc2ccc(N)cc2N)cc1	30.4%	3.4%	12.6µM*	i	-18.5%	2.7%
COc1cccc(-c2ccc3ncnc(N(C)Cc4ccco4)c3c2)c1	?	?	-0.7%	i	?	-7.0%
Cc1ccc2c(c1)C(=O)[C@@]1(O)CCN(c3ccccc3)C1=N2	-4.5%	-6.1%	25.1µM*	i	7.5%	1.9%
Cc1cc(NCCCn2ccnc2)n2ncc(-c3ccccc3)c2n1	-0.4%	3.98µM*	-18.4%	i	3.16µM*	-6.7%
CCn1nc(-c2ccccc2)c(-c2ccccc2)c(C(=O)Nc2nc(C)c(C(C)=O)s2)c1=O	.	-14.5%	.	.	7.3%	.
O=C(NCc1ccccc1)c1ccc(Cc2nc3ccccc3[nH]2)cc1	.	-9.7%	.	.	-5.2%	.
O=C(O)c1cccc(COc2ccccc2Cl)c1	-10.4%	12.6µM*	5.1%	i	10µM*	-2.2%
O=C(Nc1cccnc1)c1ccc(Cl)c(S(=O)(=O)N2CCCCCC2)c1	20µM*	-23.2%	-3.2%	i	-14.9%	-1.0%
CC(=O)OC(C)C	-5.8%	14.6%	5.2%	i	-8.7%[1.84 µM]	-0.1%
CC(=O)c1ccc(N2CCN(C(=O)COc3ccc(F)cc3)CC2)c(F)c1	-25.4%	-2.6%	8.2%	i	11.1%	-0.8%
O=C(O)c1ccc(NC(=O)c2ccc(Cl)c(S(=O)(=O)N3CCCCCC3)c2)cc1	.	33.3%	.	.	-5.5%	.
SMILES	ERK AVP inh	p53ts 39C kill	Tau filament bind	YjeE inh	p53ts 32C kill	Pol III holo inh
COc1ccccc1CNC(=O)c1nnn(CC(=O)Nc2c(C)cccc2C)c1N	.	-1.3%	.	.	0.7%	.
Nc1ncnc2oc(-c3ccco3)c(-c3ccco3)c12	?	1.6%	8.1%	100µM*	10.0%	10µM*
COc1ccc(NC(=O)Cn2c(SCc3ccc(C)cc3)nc3cccnc32)cc1OC	.	.	.	.	3.16µM*	.
O=C(Nc1ccc2nc(-c3cccs3)[nH]c2c1)c1ccco1	-22.9%	12.6µM*	-5.7%	i	?	-7.7%
COc1ccc2nc(NC(=O)C3CCCN(S(=O)(=O)c4cccc5nonc45)C3)sc2c1 (stereo not given)	?	-12.1%	10µM*	i	5.4%	5.2%
COc1ccc(OC)c(-c2ccccc2/C=N/NS(=O)(=O)c2ccc(C)cc2)c1	11.2%[11.5 µM]	-2.6%[9.22 µM]	.	.	6.6%[9.22 µM]	.
O=S(=O)(NCC(c1cccs1)S(=O)(=O)c1ccccc1)c1ccc(F)cc1 (stereo not given)	.	9.1%	.	.	10.8%	.
Cc1ccc(NC(=O)CSc2c3c(nc4ccccc24)CCCC3)cc1F	.	15.8µM*	.	.	?	.
O=C1C(Cl)=C(NC2CCc3ccccc32)C(=O)c2ncccc21 (stereo not given)	?	6.31µM*	25.1µM*	i	2.51µM*	-5.7%
COc1ccc(C(=O)N2CCC3(CCN(C)CC3)CC2)cc1	-10.9%	3.4%	15.8µM*	i	-7.5%	18.7%
CCc1ccccc1NC(=O)CSc1nnc(CC)c(CC)n1	.	-0.4%	.	.	5.7%	.
COC(=O)c1nn(-c2ccc(-c3ccccc3)cc2)cc1O	?	?	99.4%	i	7.94µM*	-4.8%
O=C(O)Cc1ccc(O)c(O)c1	-8.5%	0.4%	5.3%	i	-6.3%	-6.6%
Cc1ccc(C(c2ccccc2)c2c(C)[nH]c3ccccc23)s1 (stereo not given)	.	-17.0%	.	.	-5.7%	.
COC(=O)NC(/C(C(=O)OC)=C(\C)NCc1ccccc1)c1ccc2ccccc2c1 (stereo not given)	21.7%[11.5 µM]	3.2%[9.22 µM]	.	.	-7.9%[9.22 µM]	.
Cc1nn2cc(-c3ccccc3)nc2s1	-4.0%	10µM*	4.4%	i	10µM*	-1.9%
O=C(Nc1nc(-c2ccc(Cl)s2)cs1)c1ccncc1	?	-13.8%	25.1µM*	i	-11.6%	0.0%
CCCC(CCC)C(=O)NC1CC(=O)N(c2ccc3c(c2)OCCO3)C1 (stereo not given)	.	-7.3%	.	.	-12.9%	.
CSc1n[nH]c(NCc2ccc(Cl)cc2)n1	.	-25.3%	.	.	-22.0%	.
CN1CCN(c2ncc3nc(-c4cc(F)cc(F)c4)c(=O)n(C)c3n2)CC1	8.8%	-3.6%	-16.7%	i	-4.2%	-3.3%
OC[C@H]1O[C@@H](n2cnc3c(NCc4ccco4)ncnc32)[C@H](O)[C@@H]1O	3.9%	?	.	.	15.8µM*	.
CN1C(=O)CC(n2c(CO)nc3ccccc32)C1=O (stereo not given)	-2.6%	0.1%	5.4%	i	-7.0%	1.8%
